Laboratory results taken from the supplement of paper PMC8728848.
About 410 targets per protein were measured; listed, in parts, are those with the strongest signals and a random draw of the rest.

Legend:
Experiment in all cases: glycan array binding signal (z-score within array); higher = stronger binding
Conditions in all cases: glycan notation: IUPAC condensed, linker removed
[1] = target: Fuc(a1-2)Gal(b1-3)[Fuc(a1-4)]GlcNAc(b1-2)Man(a1-3)[Fuc(a1-2)Gal(b1-3)[Fuc(a1-4)]GlcNAc(b1-2)Man(a1-3)]Man(b1-4)GlcNAc(b1-4)GlcNAc
Summary of the method: (§1)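 Glycan array binding is given as a within-array Z-score, which can be read as non-binding when negative. The arrays, 3228 of them, came from the Consortium for Functional Glycomics database and were retained only where the protein sequence was available. Z-scores were averaged across arrays of the same protein sequence at different concentrations or buffers and across linkers.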

[2] = target: Fuc(a1-2)Gal(b1-3)[Fuc(a1-4)]GlcNAc(b1-2)Man(a1-3)[Fuc(a1-2)Gal(b1-3)[Fuc(a1-4)]GlcNAc(b1-2)Man(a1-6)]Man(b1-4)GlcNAc(b1-4)[Fuc(a1-6)]GlcNAc(b1-4)[Fuc(a1-6)]GlcNAc
Summary of the method: as §1

[3] = target: Fuc(a1-2)Gal(b1-4)GlcNAc(b1-2)Man(a1-3)[Fuc(a1-2)Gal(b1-4)GlcNAc(b1-2)Man(a1-6)]Man(b1-4)GlcNAc(b1-4)[Fuc(a1-6)]GlcNAc
Summary of the method: as §1

[4] = target: Fuc(a1-2)[Gal(a1-3)]Gal(b1-3)GalNAc
Summary of the method: as §1

[5] = target: Fuc(a1-2)[Gal(a1-3)]Gal(b1-3)GlcNAc(b1-3)GalNAc
Summary of the method: as §1

[6] = target: Fuc(a1-2)[Gal(a1-3)]Gal(b1-4)GlcNAc(b1-2)Man(a1-3)[Fuc(a1-2)[Gal(a1-3)]Gal(b1-4)GlcNAc(b1-2)Man(a1-6)]Man(b1-4)GlcNAc(b1-4)[Fuc(a1-6)]GlcNAc
Summary of the method: as §1

[7] = target: Fuc(a1-2)[Gal(a1-3)]Gal(b1-4)GlcNAc(b1-3)[Fuc(a1-2)[Gal(a1-3)]Gal(b1-4)GlcNAc(b1-6)]GalNAc
Summary of the method: as §1

[8] = target: Fuc(a1-2)[Gal(a1-3)]Gal(b1-4)[Fuc(a1-3)]GlcNAc
Summary of the method: as §1

[9] = target: Fuc(a1-2)[Gal(a1-3)]Gal(b1-4)[Fuc(a1-3)]GlcNAc(b1-3)GalNAc
Summary of the method: as §1

[10] = target: Fuc(a1-2)[GalNAc(a1-3)]Gal(b1-3)GalNAc(b1-3)Gal(a1-4)Gal(b1-4)Glc
Summary of the method: as §1

[11] = target: Fuc(a1-3)[Gal(b1-4)]GlcNAc(b1-2)Man
Summary of the method: as §1

Fuc(a1-4)GlcNAc = target: Fuc(a1-4)GlcNAc
Summary of the method: as §1

[12] = target: Gal(a1-3)Gal(b1-4)[Fuc(a1-3)]GlcNAc
Summary of the method: as §1

[13] = target: Gal(a1-3)Gal(b1-4)[Fuc(a1-3)]GlcNAc(b1-2)Man(a1-3)[Gal(a1-3)Gal(b1-4)[Fuc(a1-3)]GlcNAc(b1-2)Man(a1-6)]Man(b1-4)GlcNAc(b1-4)GlcNAc
Summary of the method: as §1

Gal(a1-3)GalNAc = target: Gal(a1-3)GalNAc
Summary of the method: as §1

[14] = target: Gal(a1-4)Gal(b1-4)GlcNAc(b1-2)Man(a1-3)[Gal(a1-4)Gal(b1-4)GlcNAc(b1-2)Man(a1-6)]Man(b1-4)GlcNAc(b1-4)GlcNAc
Summary of the method: as §1

Gal(a1-6)Glc = target: Gal(a1-6)Glc
Summary of the method: as §1

[15] = target: Gal(b1-3)GalNAc(a1-3)[Fuc(a1-2)]Gal(b1-4)Glc
Summary of the method: as §1

Gal(b1-3)GlcNAc(b1-2)Man = target: Gal(b1-3)GlcNAc(b1-2)Man
Summary of the method: as §1

[16] = target: Gal(b1-3)GlcNAc(b1-2)[Gal(b1-3)GlcNAc(b1-6)]Man(a1-6)[Gal(b1-3)GlcNAc(b1-2)Man(a1-3)]Man(b1-4)GlcNAc(b1-4)GlcNAc
Summary of the method: as §1

Gal(b1-4)Gal = target: Gal(b1-4)Gal
Summary of the method: as §1

[17] = target: Gal(b1-4)GalNAc(b1-3)[Fuc(a1-2)]Gal(b1-4)GlcNAc
Summary of the method: as §1

[18] = target: Gal(b1-4)GlcNAc(b1-2)[Gal(b1-4)GlcNAc(b1-4)]Man(a1-3)[Gal(b1-4)GlcNAc(b1-2)[Gal(b1-4)GlcNAc(b1-6)]Man(a1-6)]Man(b1-4)GlcNAc(b1-4)GlcNAc
Summary of the method: as §1

[19] = target: Gal(b1-4)GlcNAc(b1-3)Gal(b1-4)GlcNAc(b1-3)Gal(b1-4)GlcNAc(b1-2)Man(a1-3)[Gal(b1-4)GlcNAc(b1-3)Gal(b1-4)GlcNAc(b1-3)Gal(b1-4)GlcNAc(b1-2)Man(a1-6)]Man(b1-4)GlcNAc(b1-4)[Fuc(a1-6)]GlcNAc
Summary of the method: as §1

[20] = target: Gal(b1-4)GlcNAc(b1-3)Gal(b1-4)GlcNAc(b1-3)[Gal(b1-4)GlcNAc(b1-3)Gal(b1-4)GlcNAc(b1-6)]GalNAc
Summary of the method: as §1

[21] = target: Gal3S(b1-4)[Fuc(a1-3)]Glc6S
Summary of the method: as §1

Gal3S4S(b1-4)GlcNAc = target: Gal3S4S(b1-4)GlcNAc
Summary of the method: as §1

GalNAc(b1-4)Gal(b1-4)Glc = target: GalNAc(b1-4)Gal(b1-4)Glc
Summary of the method: as §1

GalNAc4S6S(b1-4)GlcNAc = target: GalNAc4S6S(b1-4)GlcNAc
Summary of the method: as §1

[22] = target: Glc(a1-6)Glc(a1-6)Glc(a1-6)Glc
Summary of the method: as §1

B1: Siglec-E (Mus musculus), Q91Y57 (protein)
chain: MLLLLLLLLLWGIKGVEGQNPQEVFTLNVERKVVVQEGLCVLVPCNFSYLKKRLTDWTDSDPVHGFWYREGTDRRKDSIVATNNPIRKAVKETRNRFFLLGDPWRNDCSLNIREIRKKDAGLYFFRLERGKTKYNYMWDKMTLVVTALTNTPQILLPETLEAGHPSNLTCSVPWDCGWTAPPIFSWTGTSVSFLSTNTTGSSVLTITPQPQDHGTNLTCQVTLPGTNVSTRMTTRLNVSYAPKNLTVTIYQGADSVSTILKNGSSLPISEGQSLRLICSTDSYPPANLSWSWDNLTLCPSKLSKPGLLELFPVHLKHGGVYTCQAQHALGSQHISLSLSPQSSATLSEMMMGTFVGSGVTALLFLSVCILLLAVRSYRRKPARPAVVAPHPDALKVSVSQNPLVESQADDSSEPLPSILEAAPSSTEEEIHYATLSFHEMKPMNLWGQQDTTTEYSEIKFPQRTAWP
In the case of B1, the “glycan array binding signal (z-score)” value [1] is reported as 3.48, the “glycan array binding signal (z-score)” value [2] is reported as 0.284 and the “glycan array binding signal (z-score)” value [3] is reported as 3.46. The “glycan array binding signal (z-score)” value [4] was 0.178, the “glycan array binding signal (z-score)” value [5] was 5.32 and the “glycan array binding signal (z-score)” value [6] was 3.5. For the same binder, the “glycan array binding signal (z-score)” value [7] was 5.58, the “glycan array binding signal (z-score)” value [8] was 0.611 and the “glycan array binding signal (z-score)” value [9] was -0.176. The “glycan array binding signal (z-score)” value [10] was -0.363, the “glycan array binding signal (z-score)” value [11] was -0.35 and the “glycan array binding signal (z-score)” value (Fuc(a1-4)GlcNAc) was 4.01. For the same binder, the “glycan array binding signal (z-score)” value [12] was -0.381, the “glycan array binding signal (z-score)” value [13] was 6.54 and the “glycan array binding signal (z-score)” value (Gal(a1-3)GalNAc) was -0.309. For the same binder, the “glycan array binding signal (z-score)” value [14] was 4.23, the “glycan array binding signal (z-score)” value (Gal(a1-6)Glc) was 0.863 and the “glycan array binding signal (z-score)” value [15] was -0.496. For the same binder, the “glycan array binding signal (z-score)” value (Gal(b1-3)GlcNAc(b1-2)Man) was -0.592, the “glycan array binding signal (z-score)” value [16] was 1.66 and the “glycan array binding signal (z-score)” value (Gal(b1-4)Gal) was 3.25. The “glycan array binding signal (z-score)” value [17] was -0.625, the “glycan array binding signal (z-score)” value [18] was -0.667 and the “glycan array binding signal (z-score)” value [19] was -0.527. The “glycan array binding signal (z-score)” value [20] was -0.06, the “glycan array binding signal (z-score)” value [21] was 0.707 and the “glycan array binding signal (z-score)” value (Gal3S4S(b1-4)GlcNAc) was -0.239. For the same binder, the “glycan array binding signal (z-score)” value (GalNAc(b1-4)Gal(b1-4)Glc) was 4.05, the “glycan array binding signal (z-score)” value (GalNAc4S6S(b1-4)GlcNAc) was -0.147 and the “glycan array binding signal (z-score)” value [22] was 1.1.
